# Sfp PPTase inh = qHTS Assay for Inhibitors of Bacillus subtilis Sfp phosphopantetheinyl transferase (PPTase) | Biochemical Sfp PPTase activity, qHTS | Potency, µM, hits mostly inhibitors | hit rate 3.5% among 310,000 | 4'-phosphopantetheinyl transferase ffp (Bacillus subtilis), Q9F4F7;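 also: the enzyme is Sfp with the accession as filed and its product quenches rhodamine fluorescence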
#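 Fluorescence-quenching assay: 15 nM Sfp-PPTase preincubated 15 min at room temperature with compound, then 5 uM rhodamine-CoA and 12.5 uM BHQ-2-labelled YbbR peptide added. Fluorescence (ex 525/em 598 nm) read at start and after 30 min; difference gives rate.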
# JMJD2A Tudor inh = qHTS Assay for Inhibitors of JMJD2A-Tudor Domain | Lysine-specific demethylase 4A (Homo sapiens), O75164 | AlphaScreen JMJD2A-Tudor / H3K4me3 peptide binding | Potency, µM (top dose mostly 114 µM), most hits filed as inhibitors | hit rate 4.4% among 390,000 | AID 504339, 2011; also: nearly all actives have a fitted effect of over 50% in size
# G9a block = qHTS Assay for Inhibitors of Histone Lysine Methyltransferase G9a; AID 504332, 2011; hit rate 8.8% among 350,000; Potency, µM (titrated, usually from 102 µM), actives largely listed as inhibitors; G9a H3K9 monomethylation, AlphaScreen, 2 h; also: nearly all actives have a fitted effect of over 75% in size
# Target sequence (Q96KQ7 913-1193 limits assumed): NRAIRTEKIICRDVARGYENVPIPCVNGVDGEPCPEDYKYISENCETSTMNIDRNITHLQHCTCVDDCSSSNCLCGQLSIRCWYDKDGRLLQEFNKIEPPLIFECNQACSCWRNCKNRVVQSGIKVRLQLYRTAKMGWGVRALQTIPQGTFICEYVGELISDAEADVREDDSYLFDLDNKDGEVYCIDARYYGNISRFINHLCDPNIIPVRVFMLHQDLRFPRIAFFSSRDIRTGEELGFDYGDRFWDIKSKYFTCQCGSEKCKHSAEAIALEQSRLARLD
#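 Compounds were preincubated with 20 nM G9a for 15 min, after which biotinylated H3K9 peptide (500 nM) and SAM (20 uM) started a 2 h room-temperature reaction. Monomethylated product was quantified by antibody-based AlphaScreen chemiluminescence.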
# BAZ2B inh = qHTS Assay for Inhibitors of BAZ2B; AID 504333, 2011; Bromodomain adjacent to zinc finger domain protein 2B (Homo sapiens), Q9UIF8; hit rate 4.4% among 360,000; AlphaScreen BAZ2B-H3K14Ac peptide displacement; Potency, µM (top dose mostly 114 µM), actives largely listed as inhibitors; also: nearly all actives have a fitted effect of over 60% in size
#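 AlphaScreen displacement of biotin-H3(5-23)K14Ac peptide (50 nM final) from BAZ2B (50 nM final) in PBS pH 7.4, 0.01% Tween-20; complex preformed 30 min RT, then compounds (top 110 uM) 30 min RT, beads 20 min dark.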
# HP1b chromo inh = HTS for Inhibitors of HP1-beta Chromodomain Interactions with Methylated Histone Tails. Chromobox protein homolog 1 (Homo sapiens), P83916. AID 540317, 2011. Potency, µM (series often up to 114 µM), actives largely listed as inhibitors. AlphaScreen HP1-beta / biotin-H3K9me3 peptide binding. hit rate 0.56% among 390,000; also: nearly all actives have a fitted effect of over 70% in size
# Target sequence (P83916 whole entry, looked up): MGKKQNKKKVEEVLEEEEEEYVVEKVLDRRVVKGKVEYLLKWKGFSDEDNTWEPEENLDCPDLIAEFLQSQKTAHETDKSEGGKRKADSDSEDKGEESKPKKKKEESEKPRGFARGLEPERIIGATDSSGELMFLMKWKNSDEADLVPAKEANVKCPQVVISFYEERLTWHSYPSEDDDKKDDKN
#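 Compound inhibition of the preformed complex between 50 nM HP1-beta and 50 nM biotinylated H3K9me3 peptide was read by AlphaScreen. Buffer was PBS pH 7.4 with 0.01% Tween-20. Incubations ran 30 min at room temperature, with 10 ug/mL donor/acceptor beads.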
# L3MBTL1 inh = qHTS Assay for the Inhibitors of L3MBTL1; Potency, µM (titrated, usually from 57.1 µM), most hits filed as inhibitors; AlphaScreen L3MBTL1–H3K9me1 peptide binding; AID 485360, 2010; hit rate 0.66% among 230,000; also: nearly all actives have a fitted effect of over 60% in size
#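 Displacement of a biotinylated histone H3(1-15) peptide monomethylated at Lys9 (75 nM) from L3MBTL1 (50 nM) was measured by AlphaScreen after a 30 min room-temperature compound incubation; cefsulodin titration served as intraplate control.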
# Hits are given with their value; 0 = inactive; ? = inconclusive; - = no result given; ! = not active in a repeat; [ ] = remark or other dose. Hits are enriched below; roughly 12% of the tested compounds scored in any of these assays. Calls follow the shape of the dose curve; as a rule, active = well fitted curve in the direction sought with a large enough effect; inconclusive = small, poorly fitted or top-dose-only effect, or another doubt; inactive = no such curve, though single readings can be large; an effect the other way counts as inactive or inconclusive.
SMILES,Sfp PPTase inh,JMJD2A Tudor inh,G9a block,BAZ2B inh,HP1b chromo inh,L3MBTL1 inh
Cc1ccc(N/N=C2\CCS(=O)(=O)c3sccc32)cc1,0,?,8.9µM,?,0,0
O=C(NNC(=S)NC(=O)c1ccccc1[N+](=O)[O-])c1ccccc1,0,0,?,0,0,0
CCOC(=O)c1csc(NC(=O)c2cccs2)n1,0,0,0,0,0,-
CCOc1ccc(-c2cc(C(=O)NCc3ccccc3)c3c(-c4ccc(CC)cc4)[nH]nc3n2)cc1,-,0,0,0,0,-
O=C(NC1CCCCC1)C(c1cccnc1)N(C(=O)c1csnn1)c1ccccc1F (centres undefined),0,0,0,0,0,-
O=C(O)c1cc2ccc3ccccc3c2[nH]1,?,0,?,0,0,-
Cc1ccc(Nc2ncnc3onc(C)c23)cc1Cl,-,0,0,0,0,-
Cc1cc2cc(CN(Cc3ccco3)C(=S)NCC3CCCO3)c(=O)[nH]c2cc1C (centres undefined),50µM,?,?,?,0,0
CN1CCc2c(sc(NC(=O)CS(=O)(=O)c3ccc(F)cc3)c2C(N)=O)C1,-,0,50µM,0,0,?
CC1OC(CC(=O)O)CC2=C1C(=O)c1c(O)cccc1C2=O (centres undefined),-,56.2µM,-,-,?,-
CCOC(=O)c1cc(OC(=O)c2ccccc2F)n(-c2ccccc2)n1,-,0,0,0,0,-
COc1ccc(-c2csc(NC(=O)CN3C(=O)C4CCCCC4C3=O)n2)cc1OC (centres undefined),0,0,0,?,0,-
CC1CCCCN1C(=O)CSc1nc(C2CC2)nc2c1cnn2-c1ccccc1 (centres undefined),20µM,0,?,0,0,0
O=C(O)CCCNS(=O)(=O)c1ccc(NCc2ccccc2)c(C(=O)O)c1,0,0,22.4µM,0,0,0
CCN1CCC2(CC1)C(C#N)=C(N)Oc1c2sc2nc(C)cc(C)c12,50µM,0,?,0,0,0
Cc1ccc(-n2c(-c3c(-c4ccccc4)noc3C)n[nH]c2=S)cc1,0,0,0.56µM,0,0,-
C=CCN1CCN(C(=O)c2ccc(-c3ccccc3)cc2)CC1,0,0,-,0,0,-
C=CCNc1oc(-c2ccc(OCC)cc2)nc1C#N,0,0,0,0,0,0
Clc1ccc(N2CCN(Cc3ccc(Br)o3)CC2)cc1,0,20µM,12.6µM,50.1µM,?,0
COc1ccc(Nc2oc(COc3ccc(C)cc3)nc2C#N)cc1,0,89µM,?,?,0,0
CC(C)CCNC(=O)CN1C(=O)CSc2ccc(S(=O)(=O)N3CCC(C)CC3)cc21,-,0,0,0,0,-
O=C(O)[C@@H]1C[C@@H](C(=O)O)N1,?,-,24µM!,-,-,-
COc1ccc(N2CCN(S(=O)(=O)CCNS(=O)(=O)c3ccccc3)CC2)cc1,-,0,14.1µM,0,0,0
CSc1ccc(C(=O)C2CCCN(C(=O)c3nn(C)c(=O)c4ccccc34)C2)cc1 (centres undefined),0,0,28µM,0,?,0
Cc1nnc(C)c2c(C)n(-c3cccc4cccnc34)c(C)c12,0,-,71µM,?,-,0
CC(=O)Oc1ccc2occ(/C=N/c3cc(=O)[nH]c(=S)[nH]3)c(=O)c2c1,0,0[11.4 µM],11.2µM,0,0,-
C/C(=C\C(=S)Nc1ccccc1)Nc1ccc2ccccc2c1,?,79.4µM,0,25.1µM,?,?
Cc1ccc2cc(C(c3nnnn3C3CCCC3)N(Cc3ccco3)Cc3cccs3)c(=O)[nH]c2c1 (centres undefined),0,0,28.2µM,0,0,-
COc1ccccc1NS(=O)(=O)c1cc(NC(=O)C2CCC2)ccc1N1CCCCC1,8.91µM,?,3.55µM,0,0,0

# Screening data: PubChem, National Center for Advancing Translational Sciences (NCATS)
